From PubChem BioAssay (NCI) come the findings set out here.

Common to all, as to assay: NCI-60 one-dose screen, 48 h (100 = growth as untreated, 0 = no growth, -100 = all killed)
Holding throughout (conditions): 10 µM unless noted

The subject of experiment [1] is NCI-H23 lung.
Experiment [2] concerns NCI-H226 lung.
In experiment [3] the test system is NCI-H322M lung.
In experiment [4] the test system is HOP-62 NSCLC.
Experiment [5] has as its system NCI-H460 lung.
The subject of experiment [6] is HOP-92 NSCLC.
Experiment [7] concerns 786-0 renal.
In experiment [8] the test system is COLO 205 colon.
Experiment [9] relates to DU-145 prostate.
The subject of experiment [10] is K-562 leukemia.
The test system of experiment [11] is MALME-3M melanoma.
The test system of experiment [12] is MDA-MB-231 breast.
Experiment [13] relates to RXF 393 renal.
The subject of experiment [14] is SF-268 CNS.
Experiment [15] has as its system SF-295 CNS.
Experiment [16] relates to SF-539 CNS.
Experiment [17] deals with UACC-257 melanoma.
In experiment [18] the test system is M14 melanoma.
In experiment [19] the test system is A549/ATCC NSCLC.

Where “and” joins values, the source holds several entries; their conditions need not be identical. Equal values may be shown once. Compounds without any hit were thinned out: in the full panel of roughly 83,000, 20% have a hit.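 Values shown are percent growth following 48 h exposure of cells in 96-well plates to a single concentration of compound; below 10 was considered active.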 Calls of active or inactive are those of the source.

Take `Nc1ccccc1SC1CC(=O)N(c2ccc(I)cc2)C1=O` (configuration not stated): the growth in [1] was 89.8% (inactive); in [2], 102% (inactive); in experiment [3], 108% (inactive); in [4] it was 80.5% (inactive); in experiment [5], 92.6% (inactive); in experiment [6] it was 100% (inactive). Also, the growth in [7] was 105% (inactive); in experiment [8], 95.3% (inactive); in experiment [9], 92.7% (inactive); in [10], 82.9% (inactive); in [11], 75.6% (inactive); in experiment [12], 91% (inactive). For the same molecule, the growth in [13] is 115% (inactive); in [14], 84.1% (inactive); in experiment [15], 93.8% (inactive); in experiment [16], 89.6% (inactive); in experiment [17] it was 89.2% (inactive); in [18] it was 88% (inactive).

For `O=C(O)c1cccc(Br)c1`, the growth in [1] was 111% (inactive) and 102% (inactive); in experiment [2], 98.5% (inactive); in experiment [3], 96.4% (inactive) and 95.8% (inactive); in experiment [4], 95.5% (inactive) and 100% (inactive); in experiment [5], 115% (inactive) and 105% (inactive); in experiment [6] it was 101% (inactive) and 102% (inactive). The growth in experiment [19] was 98.8% (inactive) and 87% (inactive); in experiment [7], 96.4% (inactive) and 96.8% (inactive); in [8], 115% (inactive); in experiment [9], 113% (inactive) and 114% (inactive); in experiment [10], 89.4% (inactive) and 93.6% (inactive); in [11], 99.5% (inactive) and 107% (inactive). Further, the growth in experiment [12] is 97.9% (inactive) and 114% (inactive); in experiment [13], 108% (inactive) and 107% (inactive); in [14], 101% (inactive) and 102% (inactive); in [15] it was 94.3% (inactive) and 98.2% (inactive); in experiment [16], 94% (inactive) and 98.7% (inactive); in experiment [17] it was 97.6% (inactive) and 85.2% (inactive). Further, the growth in [18] was 99.7% (inactive) and 103% (inactive).

As for `CCc1ccc(OC(=O)CCl)cc1`, the growth in experiment [1] is 96.7% (inactive); in [2], 97% (inactive); in experiment [3], 102% (inactive); in experiment [4] it was 110% (inactive); in experiment [5], 106% (inactive); in [6] it was 101% (inactive). For the same molecule, the growth in experiment [19] is 105% (inactive); in experiment [7], 104% (inactive); in experiment [8] it was 111% (inactive); in experiment [9] it was 102% (inactive); in experiment [10] it was 102% (inactive); in experiment [11], 96.9% (inactive). Further, the growth in experiment [12] was 99.4% (inactive); in experiment [13] it was 113% (inactive); in experiment [14], 95.3% (inactive); in [15] it was 97.8% (inactive); in experiment [16], 99% (inactive); in experiment [17] it was 103% (inactive). In addition, the growth in [18] is 96.3% (inactive).

Regarding `CC(NC(=O)CCl)c1ccccc1` (configuration not stated), the growth in [1] is 99.9% (inactive); in experiment [2], 96.3% (inactive); in experiment [3], 106% (inactive); in experiment [4] it was 107% (inactive); in [5], 99.7% (inactive); in experiment [6], 89% (inactive). The growth in experiment [19] was 104% (inactive); in experiment [7], 104% (inactive); in experiment [8], 104% (inactive); in experiment [9], 103% (inactive); in [10], 109% (inactive); in experiment [11], 99.4% (inactive). The growth was 111% (inactive) in [12]; 98.7% (inactive) in experiment [13]; 98.3% (inactive) in [14]; 102% (inactive) in [15]; 104% (inactive) in experiment [16]; 100% (inactive) in experiment [17]. In addition, in experiment [18], the growth was 93.8% (inactive).

Regarding `Clc1ccc(/C=C/c2ccc3ccccc3n2)cc1`, the growth is 37.6% (inactive) and 89.5% (inactive) and 71.2% (inactive) in experiment [1]; 84.1% (inactive) and 81.1% (inactive) and 92.6% (inactive) in experiment [2]; 38.8% (inactive) and 90.3% (inactive) and 86.1% (inactive) in experiment [3]; 45.2% (inactive) and 95.4% (inactive) and 93.5% (inactive) in [4]; 8.45% (active) and 86% (inactive) and 81.1% (inactive) in experiment [5]; 42.9% (inactive) and 67% (inactive) and 85.3% (inactive) in experiment [6]. For the same molecule, the growth is 55.3% (inactive) and 97.8% (inactive) and 100% (inactive) in experiment [7]; -6.62% (active) and 112% (inactive) and 100% (inactive) in experiment [8]; 1.65% (active) and 108% (inactive) and 103% (inactive) in experiment [9]; 17.7% (inactive) and 91.2% (inactive) and 87.3% (inactive) in [10]; 62.3% (inactive) and 89.8% (inactive) and 77.1% (inactive) in [11]; 31% (inactive) and 80.1% (inactive) and 84% (inactive) in experiment [12]. Moreover, the growth is 8.75% (active) and 117% (inactive) in experiment [13]; 43.4% (inactive) and 97.7% (inactive) and 96.9% (inactive) in [14]; 17.9% (inactive) and 74% (inactive) and 84.7% (inactive) in experiment [15]; 1.74% (active) and 102% (inactive) in experiment [16]; 44.2% (inactive) and 134% (inactive) and 104% (inactive) in [17]; 81% (inactive) and 75.3% (inactive) in experiment [18].

For `COc1ccc(S(=O)(=O)c2ccc(F)cc2)cc1`, the growth in [1] was 102% (inactive); in [2], 97.1% (inactive); in experiment [3], 117% (inactive); in experiment [4] it was 109% (inactive); in [5], 114% (inactive); in experiment [6] it was 92.7% (inactive). Further, the growth in [19] is 82.4% (inactive); in experiment [7], 103% (inactive); in experiment [8], 113% (inactive); in experiment [9], 113% (inactive); in [10] it was 115% (inactive); in experiment [11] it was 93% (inactive). Moreover, the growth is 94.2% (inactive) in [12]; 138% (inactive) in experiment [13]; 101% (inactive) in experiment [14]; 116% (inactive) in experiment [15]; 111% (inactive) in experiment [16]; 93.8% (inactive) in experiment [17]. Moreover, the growth in experiment [18] is 101% (inactive).
